Test results as given in PubChem BioAssay (Tox21).
Inconclusive results are not listed. Where a call stands in place of a potency, no number is given. Activity calls are given as the source filed them. Unless noted, calls follow the shape of the dose curve; as a rule, active = well fitted curve in the direction sought with a large enough effect in the repeat runs; inconclusive = weak or mixed curves; inactive = no such curve, though single readings can be large; an effect the other way counts as inactive or inconclusive.

What was measured:
[1] = qHTS assay to identify aromatase inhibitors - cell viability counter screen (AID 743084);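 also: cells stimulated with testosterone during compound exposure; nearly all actives have a fitted effect of over 55% in size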; also: potency is read from the fitted curve at half-maximal effect
[2] = molecular target: Aryl hydrocarbon receptor (Homo sapiens) (UniProt P35869); experiment: qHTS assay to identify small molecule that activate the aryl hydrocarbon receptor (AhR) signaling pathway (AID 743085);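 also: HG2L7.5c1 human HepG2 liver cells with stably integrated DRE-driven firefly reporter; series mostly up to about 70 µM; nearly all actives have a fitted effect of over 15% in size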
How it was run: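 Cell line HG2L7.5c1 (human hepatoma, 20× DRE-luc). Plated, 5 h 37C, compound/DMSO added, 24 h 37C. CellTiter-Fluor 30 min 37C → fluorescence; then ONE-Glo 30 min RT → luminescence.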

[3] = qHTS assay to identify small molecule antagonists of the peroxisome proliferator-activated receptor gamma (PPARg) signaling pathway - cell viability counter screen (AID 743194); also: nearly all actives have a fitted effect of over 55% in size
How it was run: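 Viability was measured as CellTiter-Glo luminescence in GeneBLAzer PPARg UAS-bla HEK293H cells. These cells had been exposed 17 h at 37 C to compounds together with rosiglitazone at 50 nM final, with the beta-lactamase readout taken in the same wells.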

[4] = qHTS assay for small molecule activators of the heat shock response signaling pathway - cell viability counter screen (AID 743209); also: nearly all actives have a fitted effect of over 50% in size
How it was run: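 Readout: CellTiter-Glo luminescence, 30 min at room temperature. System: HSE-bla HeLa cells, 1500/well, plated overnight. Treatment: compounds in DMSO, 5 h at 37 C.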

[5] = qHTS assay for small molecule activators of the heat shock response signaling pathway (AID 743210; active = well fitted activation curve with a large enough effect in the signal ratio in the repeat runs, with a control signal flat, not every such curve was filed as active; the % refers to the signal ratio;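 also: HeLa cells with beta-lactamase reporter driven by heat shock elements; series mostly up to about 63 µM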)
How it was run: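 In HSE-bla HeLa cells, 5 h compound incubation (37 C) precedes addition of LiveBLAzer B/G substrate; after 2.5 h at room temperature, fluorescence intensity indicates reporter induction.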

[6] = qHTS assay to identify small molecule antagonists of the farnesoid-X-receptor (FXR) signaling pathway - cell viability counter screen (AID 743221; active = well fitted cell-killing curve with a large enough effect in the repeat runs, not every such curve was filed as active; also: nearly all actives have a fitted effect of over 50% in size)
How it was run: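 Luminescence from CellTiter-Glo measures cytotoxicity in GeneBLAzer FXR-UAS-bla HEK 293T cells. Cells were exposed to compounds with 50 uM chenodeoxycholic acid (final) for 16 h at 37 C, in wells also used for the reporter readout.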

[7] = molecular target: Vitamin D3 receptor (Homo sapiens) (UniProt P11473); experiment: qHTS assay to identify small molecule agonists of the vitamin D receptor (VDR) signaling pathway (AID 743222; calls by dose curve)
How it was run: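 In VDR-bla cells, compound-induced beta-lactamase expression is quantified by FRET substrate fluorescence. Treatment lasts 16 h at 37C; substrate develops 2 h at room temperature.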

[8] = molecular target: Vitamin D3 receptor (Homo sapiens) (UniProt P11473); experiment: qHTS assay to identify small molecule antagonists of the vitamin D receptor (VDR) signaling pathway (AID 743223; active = well fitted inhibition curve with a large enough effect in the signal ratio in the repeat runs, not every such curve was filed as active; the % refers to the signal ratio)
How it was run: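 Antagonist mode uses 1alpha,25-dihydroxyvitamin D3 at 3 nM final as stimulus. VDR-bla cells receive compounds in DMSO, incubate 16 h at 37C, then a beta-lactamase FRET substrate for 2 h at room temperature before fluorescence measurement.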

[9] = qHTS assay to identify small molecule that activate the aryl hydrocarbon receptor (AhR) signaling pathway - cell viability counter screen (AID 743086); also: nearly all actives have a fitted effect of over 45% in size; also: potency is read from the fitted curve at half-maximal effect
How it was run: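 Cytotoxicity counter screen: CellTiter-Fluor signal (30 min, 37 C) in 4000 HepG2 cells/well carrying the DRE-luciferase reporter, following 24 h compound exposure at 37 C.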

[10] = molecular target: Peroxisome proliferator-activated receptor gamma (Homo sapiens) (UniProt P37231); experiment: qHTS assay to identify small molecule agonists of the peroxisome proliferator-activated receptor gamma (PPARg) signaling pathway (AID 743094; active = well fitted activation curve with a large enough effect in the signal ratio in the repeat runs, not every such curve was filed as active; the % refers to the signal ratio)
How it was run: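 Compounds dissolved in DMSO were added to PPARg UAS-bla HEK293H cells for 17 h at 37C, and reporter expression was quantified by fluorescence intensity after 1 h with LiveBLAzer B/G FRET substrate.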

[11] = molecular target: Peroxisome proliferator-activated receptor gamma (Homo sapiens) (UniProt P37231); experiment: qHTS assay to identify small molecule antagonists of the peroxisome proliferator-activated receptor gamma (PPARg) signaling pathway (AID 743191; calls by dose curve; also: series mostly up to about 63 µM; nearly all actives have a fitted effect of over 30% in size)
How it was run: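 Beta-lactamase reporter under UAS control in HEK293H PPARg-bla cells; compound treatment 17 h at 37C. Read-out: fluorescence intensity after 1 h room-temperature incubation with LiveBLAzer B/G FRET substrate.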

[12] = qHTS assay to identify small molecule agonists of the peroxisome proliferator-activated receptor delta (PPARd) signaling pathway - cell viability counter screen (AID 743211); also: nearly all actives have a fitted effect of over 55% in size
How it was run: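 HEK293H PPARd-bla, 3000 cells/well; 5 h preincubation 37C/5% CO2; cpd in DMSO, 17 h 37C; B/G FRET substrate 2 h RT; CellTiter-Glo 30 min RT, luminescence.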

[13] = molecular target: Peroxisome proliferator-activated receptor delta (Homo sapiens) (UniProt Q03181); experiment: qHTS assay to identify small molecule agonists of the peroxisome proliferator-activated receptor delta (PPARd) signaling pathway (AID 743212; calls by dose curve)
How it was run: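 HEK293H UAS-bla reporter cells, human PPARd system; compounds delivered in DMSO after 5 h plating, then at 37 C. Beta-lactamase FRET read, 2 h RT substrate step.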

[14] = qHTS assay to identify small molecule antagonists of the peroxisome proliferator-activated receptor delta (PPARd) signaling pathway - cell viability counter screen (AID 743213); also: nearly all actives have a fitted effect of over 50% in size
How it was run: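 PPARd-bla HEK293H cells were treated with compounds plus agonist L165041 (300 nM final) for 17 h at 37 C. Viability was then read in the same wells by CellTiter-Glo luminescence after 30 min at room temperature.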

[15] = qHTS assay for small molecule agonists of the antioxidant response element (ARE) signaling pathway (AID 743202; active = well fitted activation curve with a large enough effect in the signal ratio in the repeat runs, not every such curve was filed as active; the % refers to the signal ratio)
How it was run: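 An ARE-responsive beta-lactamase gene stably integrated in HepG2 cells serves as reporter. After 5 h plating and 16 h compound incubation at 37 C, fluorescence of the B/G FRET substrate was measured.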

[16] = qHTS assay for small molecule agonists of the antioxidant response element (ARE) signaling pathway - cell viability counter screen (AID 743203; calls by dose curve; also: nearly all actives have a fitted effect of over 55% in size)
How it was run: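 Following 16 hrs of compound treatment at 37C, HepG2 cells with an ARE-controlled beta-lactamase gene were lysed with CellTiter-Glo. Luminescence was read after 30 min at room temperature.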

[17] = qHTS assay to identify small molecule agonists of the farnesoid-X-receptor (FXR) signaling pathway - cell viability counter screen (AID 743218); also: nearly all actives have a fitted effect of over 45% in size
How it was run: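 Parallel cytotoxicity test: compound-treated (16 h, 37 C) HEK 293T FXR-bla reporter cells were lysed with CellTiter-Glo and luminescence recorded.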

[18] = molecular target: Peroxisome proliferator-activated receptor delta (Homo sapiens) (UniProt Q03181); experiment: qHTS assay to identify small molecule antagonists of the peroxisome proliferator-activated receptor delta (PPARd) signaling pathway (AID 743215; active = well fitted inhibition curve with a large enough effect in the signal ratio in the repeat runs, not every such curve was filed as active; the % refers to the signal ratio;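 also: cells stimulated with agonist L165041 at 300 nM final during compound exposure; series mostly up to about 62 µM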)
How it was run: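 HEK293H UAS-bla, PPARd; agonist L165041 300 nM final with cpd in DMSO; 37 C 17 h; FRET substrate, RT 2 h; fluorescence intensity.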

[19] = molecular target: Bile acid receptor (Homo sapiens) (UniProt Q96RI1); experiment: qHTS assay to identify small molecule antagonists of the farnesoid-X-receptor (FXR) signaling pathway (AID 743217; active = well fitted inhibition curve with a large enough effect in the signal ratio in the repeat runs, not every such curve was filed as active; the % refers to the signal ratio)
How it was run: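 GeneBLAzer FXR-UAS-bla HEK 293T, CDCA-stimulated (50 uM final). Compound treatment 16 h, 37 °C. Detection: beta-lactamase cleavage of B/G FRET substrate, fluorescence.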

[20] = molecular target: Bile acid receptor (Homo sapiens) (UniProt Q96RI1); experiment: qHTS assay to identify small molecule agonists of the farnesoid-X-receptor (FXR) signaling pathway (AID 743220; active = well fitted activation curve with a large enough effect in the signal ratio in the repeat runs, not every such curve was filed as active; the % refers to the signal ratio)
How it was run: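 Beta-lactamase reporter under UAS control in GeneBLAzer FXR HEK 293T cells (5000/well) measured with LiveBLAzer FRET substrate after 2 h at room temperature. Compound exposure lasted 16 h at 37C.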

Vitamin D3 receptor (Homo sapiens), sequence (P11473 whole entry, looked up): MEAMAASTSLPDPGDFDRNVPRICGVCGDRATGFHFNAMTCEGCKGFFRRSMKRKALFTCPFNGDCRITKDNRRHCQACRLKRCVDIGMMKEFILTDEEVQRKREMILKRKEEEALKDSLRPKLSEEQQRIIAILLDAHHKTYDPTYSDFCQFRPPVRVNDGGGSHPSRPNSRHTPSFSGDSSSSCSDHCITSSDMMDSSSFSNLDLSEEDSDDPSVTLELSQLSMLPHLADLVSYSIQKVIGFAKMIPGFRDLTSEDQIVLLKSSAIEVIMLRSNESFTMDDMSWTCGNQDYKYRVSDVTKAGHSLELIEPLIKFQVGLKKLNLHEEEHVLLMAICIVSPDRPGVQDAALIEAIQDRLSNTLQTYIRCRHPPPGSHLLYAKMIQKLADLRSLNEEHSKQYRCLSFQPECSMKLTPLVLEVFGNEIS
Peroxisome proliferator-activated receptor delta (Homo sapiens), sequence (Q03181 whole entry, looked up): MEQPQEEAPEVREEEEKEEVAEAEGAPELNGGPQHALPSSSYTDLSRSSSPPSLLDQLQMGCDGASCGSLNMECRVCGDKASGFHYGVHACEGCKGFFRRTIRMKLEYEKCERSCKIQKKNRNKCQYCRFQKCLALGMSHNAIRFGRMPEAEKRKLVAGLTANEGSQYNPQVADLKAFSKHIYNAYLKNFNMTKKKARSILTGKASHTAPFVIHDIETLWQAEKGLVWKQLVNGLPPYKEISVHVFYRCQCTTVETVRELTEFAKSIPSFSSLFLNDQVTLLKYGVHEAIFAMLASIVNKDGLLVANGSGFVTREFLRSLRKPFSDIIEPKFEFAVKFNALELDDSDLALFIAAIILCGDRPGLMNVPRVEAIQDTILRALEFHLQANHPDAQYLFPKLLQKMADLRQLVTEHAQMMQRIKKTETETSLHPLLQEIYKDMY
Peroxisome proliferator-activated receptor gamma (Homo sapiens), sequence (P37231 whole entry, looked up): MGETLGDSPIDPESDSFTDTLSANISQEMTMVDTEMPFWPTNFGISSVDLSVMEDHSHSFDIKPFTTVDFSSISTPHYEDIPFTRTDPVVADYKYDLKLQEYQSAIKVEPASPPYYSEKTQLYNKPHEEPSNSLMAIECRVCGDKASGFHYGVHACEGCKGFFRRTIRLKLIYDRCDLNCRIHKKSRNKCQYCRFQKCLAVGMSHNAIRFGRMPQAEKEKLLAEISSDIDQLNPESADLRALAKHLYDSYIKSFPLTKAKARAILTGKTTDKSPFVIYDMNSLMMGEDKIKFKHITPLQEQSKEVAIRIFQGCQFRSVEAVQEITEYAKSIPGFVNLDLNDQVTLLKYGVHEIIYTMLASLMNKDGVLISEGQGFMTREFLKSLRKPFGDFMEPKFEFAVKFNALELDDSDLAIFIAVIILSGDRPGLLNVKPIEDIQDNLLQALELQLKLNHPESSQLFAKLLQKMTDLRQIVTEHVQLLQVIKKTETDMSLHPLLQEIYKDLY
Bile acid receptor (Homo sapiens), sequence (Q96RI1 whole entry, looked up): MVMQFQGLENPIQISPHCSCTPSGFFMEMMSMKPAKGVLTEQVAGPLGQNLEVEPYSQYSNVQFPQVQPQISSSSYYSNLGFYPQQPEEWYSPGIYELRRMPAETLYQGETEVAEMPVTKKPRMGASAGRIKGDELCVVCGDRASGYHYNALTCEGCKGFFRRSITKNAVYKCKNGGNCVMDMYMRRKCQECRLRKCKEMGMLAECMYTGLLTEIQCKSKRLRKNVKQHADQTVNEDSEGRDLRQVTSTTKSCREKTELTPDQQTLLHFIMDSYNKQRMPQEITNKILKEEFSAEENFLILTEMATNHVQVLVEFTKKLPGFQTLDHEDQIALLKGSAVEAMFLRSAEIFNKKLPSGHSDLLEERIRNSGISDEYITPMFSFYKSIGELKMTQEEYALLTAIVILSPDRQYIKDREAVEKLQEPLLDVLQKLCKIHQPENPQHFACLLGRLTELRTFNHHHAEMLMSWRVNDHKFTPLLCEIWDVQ
Aryl hydrocarbon receptor (Homo sapiens), sequence (P35869 whole entry, looked up): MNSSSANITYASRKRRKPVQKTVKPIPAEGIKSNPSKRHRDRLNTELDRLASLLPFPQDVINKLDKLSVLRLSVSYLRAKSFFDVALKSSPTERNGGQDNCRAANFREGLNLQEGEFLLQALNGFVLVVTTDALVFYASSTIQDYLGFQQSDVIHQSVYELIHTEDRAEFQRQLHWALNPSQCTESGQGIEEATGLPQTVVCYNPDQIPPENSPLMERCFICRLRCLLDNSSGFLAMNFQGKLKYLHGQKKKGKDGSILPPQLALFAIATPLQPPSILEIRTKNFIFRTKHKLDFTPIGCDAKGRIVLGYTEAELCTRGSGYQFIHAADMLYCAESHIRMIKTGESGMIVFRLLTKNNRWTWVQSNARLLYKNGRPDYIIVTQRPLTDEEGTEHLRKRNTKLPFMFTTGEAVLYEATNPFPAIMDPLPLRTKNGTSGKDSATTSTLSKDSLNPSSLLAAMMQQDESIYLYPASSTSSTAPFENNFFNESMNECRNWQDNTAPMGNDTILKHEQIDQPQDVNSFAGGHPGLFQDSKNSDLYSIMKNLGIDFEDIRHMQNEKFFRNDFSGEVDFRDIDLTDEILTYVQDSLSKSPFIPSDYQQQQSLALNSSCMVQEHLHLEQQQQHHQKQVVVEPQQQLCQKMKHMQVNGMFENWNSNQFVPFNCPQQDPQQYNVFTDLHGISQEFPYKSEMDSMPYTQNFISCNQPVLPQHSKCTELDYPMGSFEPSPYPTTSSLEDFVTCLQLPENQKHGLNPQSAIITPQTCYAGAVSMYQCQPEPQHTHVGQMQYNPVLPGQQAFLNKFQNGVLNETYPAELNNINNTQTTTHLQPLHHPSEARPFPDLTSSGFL

Row | Structure (SMILES) | Potency [1] | Potency [2] | Potency [3] | Potency [4] | Potency [5] | Potency [6] | outcome [7] | outcome [8] | Potency [9] | Potency [10] | Potency [11] | Potency [12] | Potency [13] | Potency [14] | Potency [15] | Potency [16] | Potency [17] | Potency [18] | Potency [19] | Potency [20]
1 | CCc1cccc(N(C)C(N)=Nc2cccc3ccccc23)c1 | inactive | inactive | inactive | inactive | inactive | inactive | inactive | inactive |  |  |  |  |  |  |  |  |  |  |  | 
2 | Fc1c(F)c(F)c(Br)c(F)c1F | inactive |  | inactive | inactive | inactive | inactive | inactive |  | inactive | inactive | inactive | inactive | inactive | inactive |  |  |  |  |  | 
3 | COc1ccccc1N=Nc1c(S(=O)(=O)O)cc2cc(S(=O)(=O)O)cc(NC(C)=O)c2c1O | 20.4 µM (active) |  | inactive | inactive | inactive |  | inactive | inactive | 22.9 µM (active) | inactive | inactive | inactive |  | inactive | inactive | inactive | inactive |  |  | 
4 | CC(C)(C)C(=O)O | inactive |  | inactive | inactive | inactive |  |  | inactive | inactive | inactive | inactive | inactive | inactive | inactive |  | inactive | inactive | inactive | inactive | inactive
